Source: PubChem
AddAB inh – less growth of phage-infected E. coli with AddAB | E. coli expressing H. pylori AddAB, absorbance growth | AID 435030 | actives 0.29% (n = 330,000) | inhibition, % at 11.9 µM; in the data active means inhibition above about 12%;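 further: 0% = vehicle wells of infected cells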
Tat transport – inhibitors of E. coli Tat protein transport; actives 0.036% (n = 340,000); inhibition, % at 10 µM; E. coli MC4100 TorA-mCherry Tat export, fluorescence;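 active means mean replicate inhibition at least 50% and at least half of replicates individually reaching 50%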;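 further: exported cargo escapes ClpAP degradation while cytoplasmic cargo is degraded and loses fluorescence; 0% = median of neutral control wells and 100% = median of NaSCN control wells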
phage Ecoli inh – E. coli growth loss with phage present. growth absorbance. inhibition, % at 11.9 µM. actives 0.26% (n = 360,000); in the data active means inhibition above about 11%
E coli growth-1 – inhibitors of Escherichia coli growth; OD600, 23 h; hits give low values; OD600 absorbance (no concentration beside the values); actives 0.21% (n = 330,000); AID 1053175;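 active means OD600 absorbance below the run mean of sample wells minus 3.6 SD, in any replicate, cut at about 0.56 in these data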
E coli growth-2 – reduces bacterial viability in AddAB counter-screen; actives 0.27% (n = 330,000); inhibition, % at 11.9 µM; E. coli V3065 growth, OD600 absorbance, 18 h;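 active means inhibition above the campaign's mean inhibition across all tested compounds plus 3 SD, cut at about 9.9% in these data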;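 further: uninfected addAB+ strain grown without phage in ampicillin broth; 0% = DMSO wells and 100% = ciprofloxacin 0.95 µg/ml wells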
AddAB confirm – growth loss of T4-infected E. coli expressing H. pylori AddAB, confirmed | shares compounds with AddAB inh | E. coli V3065 expressing H. pylori AddAB, T4 phage, OD; T4 phage with gene 2 nonsense mutations | inhibition, % at 11.9 µM | actives 64% (n = 880) | AID 488942;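 active means mean inhibition above a set limit taken from the earlier primary screen, cut at about 13% in these data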;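 further: higher means less bacterial growth since AddAB block lets phage replicate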
RecBCD counter – counter-screen: growth loss of RecBCD+ E. coli with mutant T4 phage | AID 488955 | E. coli V66 + mutant T4 phage, OD growth | actives 73% (n = 880) | inhibition, % at 11.9 µM | shares compounds with AddAB inh;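 active means mean inhibition above the mean of solvent-only control wells plus 3 SD, cut at about 4% in these data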;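 further: optical density read after an 18 h incubation at 37 °C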
bact viab count – counter-screen for AddAB inhibitors: inhibitors of bacterial viability. shares compounds with AddAB inh. absorbance (AddAB counterscreen). inhibition, % at 11.9 µM. actives 35% (n = 880); in the data active means inhibition above about 25%
RecBCD conf – confirmation: growth loss of phage-infected RecBCD+ E. coli (RecBCD inhibitor screen); AID 651982; actives 45% (n = 890); inhibition, % at 11.9 µM; E. coli V66 + T4 2- phage, growth OD; shares compounds with phage Ecoli inh;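 active means mean inhibition over triplicates exceeding the hit threshold derived in the original primary screen, cut at about 11% in these data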
Ecoli viability – counter-screen for RecBCD inhibitors: inhibitors of bacterial viability. shares compounds with phage Ecoli inh. E. coli viability, absorbance (OD) growth. inhibition, % at 11.9 µM. actives 29% (n = 890). AID 651983; in the data active means inhibition above about 20%;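 further: E. coli strain V66 grown with compound alone and no phage infection; 0% = bacteria with DMSO vehicle only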
AddAB phage OD – growth loss of phage-infected AddAB E. coli, RecBCD counter-screen; E. coli expressing H. pylori AddAB + T4 phage, OD growth; gene 2 mutant T4, recBCD-deleted host; actives 45% (n = 890); AID 651984; inhibition, % at 11.9 µM; shares compounds with phage Ecoli inh;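 active means mean inhibition above the solvent-only control wells' mean plus 3 SD, cut at about 22% in these data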;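 further: higher means less bacterial growth from phage killing when AddAB is blocked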
* = called active by the depositor; x = not tested or not shown; ! = not confirmed by another sample. This is a sample that favours compounds with a hit; in the whole collection about 0.5% have one here.

SMILES	AddAB inh	Tat transport	phage Ecoli inh	E coli growth-1	E coli growth-2	AddAB confirm	RecBCD counter	bact viab count	RecBCD conf	Ecoli viability	AddAB phage OD
Oc1c(C(Nc2ccccn2)c2ccccn2)ccc2cccnc12 (stereo not drawn)	17*	3	16*	0.66	14*	7	9.8*	2	5	9	7
CC1CN(C(C)CO)C(=O)Cc2cc(NS(=O)(=O)c3ccc(Cl)cc3)ccc2OC1CN(C)Cc1ccc(C(F)(F)F)cc1 (stereo not drawn)	x	x	x	0.68	x	x	x	x	x	x	x
O=C(Cn1cnc2ccccc21)Nc1ccc2c(c1)OCCCO2	17*	-7	16*	0.61	13*	23*	16*	20	12*	13	18
Cn1nnnc1N=N/C(=N/Nc1ccccc1)c1ccccc1	25*	-1	20*	x	21*	25*	23*	22	11*	10	15
NCCc1cnc[nH]1	1	-5	13*!	0.65	1	x	x	x	-6	-8	2
Cc1nc2ccc(C(=O)N/N=C/c3cc([N+](=O)[O-])ccc3O)cc2[nH]1	19*	-2	17*	x	17*	8	14*	12	4	9	12
CS(=O)(=O)N1CCN(c2ccccc2NC(=O)c2ccc([N+](=O)[O-])o2)CC1	1	0	1	0.69	0	x	x	x	x	x	x
CC(C)(C)Nc1nc(Cl)nc(Nc2ccccc2)n1	3	2	2	0.68	0	x	x	x	x	x	x
Cc1ccnc(NC(=O)c2ccc([N+](=O)[O-])o2)c1	27*	-10	13*	0.56	33*	99*	9.8*	30*	8	10	75*
O=C(CNc1cccc([N+](=O)[O-])c1)N/N=C/c1ccc([N+](=O)[O-])o1	82*	2	18*	x	33*	102*	16*	60*	14*	12	66*
COc1ccc(/C=C2\SC(=O)N(CC(=O)NNC(=O)c3ccccc3O)C2=O)cc1	17*	0	15*	0.71	10*	11	10*	10	2	3	1
CCn1cc(C(=O)NN)c(=O)c2cc(F)c(N3CCOCC3)cc21	-2	8	2	0.67	2	x	x	x	x	x	x
Nc1ncnc2c1ncn2[C@H]1CC[C@@H](CO)O1	76*	14	53*	0.36*	75*	94*	48*	89*	60*	55*	88*
CCOC(=O)C1=C(C)N=C(N=CN(C)C)SC1c1ccccc1 (stereo not drawn)	x	x	x	0.67	x	x	x	x	x	x	x
COc1ccc(S(=O)(=O)N(Cc2ccc(OC)c(OC)c2)Cc2ccco2)cc1	2	-1	3	0.77	1	x	x	x	x	x	x
C=CC(C)(C)OC1OC(CO)C(O)C(O)C1O (stereo not drawn)	x	x	x	0.69	x	x	x	x	x	x	x
CC(C)C(=O)NC(c1cccc([N+](=O)[O-])c1)c1ccc2cccnc2c1O (stereo not drawn)	18*	-1	23*	0.6	23*	27*	22*	22	16*	21*	28*
CCn1cc(C(=O)OCC(=O)c2cc(C)n(-c3ccccc3)c2C)c(=O)c2ccc(C)nc21	0	0	0	0.64	0	x	x	x	x	x	x
O=C(Cc1ccc2c(c1)OCO2)NN=Cc1ccc([N+](=O)[O-])o1	27*	-3	13*	0.54	9.9*	99*	8.4*	23	7	6	37*
CC(=O)Nc1cccc(NC(=O)CSc2ccc(-c3ccccn3)nn2)c1	5	-5	10	0.64	4	x	x	x	x	x	x
S=c1[nH]nc(-c2cc(-c3ccccc3)n[nH]2)n1N=Cc1c2ccccc2cc2ccccc12	x	x	x	0.7	x	x	x	x	x	x	x
Cc1cc(C)c(NC(=O)c2cn3c4c(c(N5CCN(C)CC5)c(F)cc4c2=O)OCC3C)c(C)c1 (stereo not drawn)	97*	36	97*	0.049*	97*	101*	100*	101*	99*	100*	101*
COc1cc(Cc2cnc(N)nc2N)cc(OC)c1OC	99*	-28	101*	0.064*	100*	98*	100*	100*	101*	102*	101*
COC(=O)CC=CC(C)C(C=NOCC(C)C(OCc1ccccc1)C(C)C)NS(=O)(=O)c1ccc(C)cc1 (stereo not drawn)	x	x	x	0.68	x	x	x	x	x	x	x
CC(=O)C(=NNc1ccc([N+](=O)[O-])cc1)N1CCCc2ccccc21	x	x	x	0.68	x	x	x	x	x	x	x
SMILES	AddAB inh	Tat transport	phage Ecoli inh	E coli growth-1	E coli growth-2	AddAB confirm	RecBCD counter	bact viab count	RecBCD conf	Ecoli viability	AddAB phage OD
O=c1[nH]c(=O)n(C2C[C@H](O)[C@@H](CO)O2)cc1C(F)(F)F (stereo partly drawn)	14*	18	15*	x	10*	38*	12*	15	20*	15	30*
O=C(O)/C=C/c1ccc([N+](=O)[O-])o1	46*	14	18*	0.4*	73*	101*	16*	77*	20*	19	101*
O=C(/C=C/c1ccccc1)NC(=S)NNC(=O)c1cccnc1	-3	4	-4	0.72	-6	x	x	x	x	x	x
S=c1nc[nH]c2nc[nH]c12	80*	1	25*	0.67	24*	63*	24*	50*	37*	40*	71*
Nc1ncn([C@@H]2O[C@H](CO)[C@@H](O)[C@H]2O)c(=O)n1	96*	-2	62*	x	93*	91*	29*	94*	48*	56*	103*
Cc1cccc(NC(=O)NNC(=O)c2cc3ccccc3cc2O)c1C	13*	-4	12*	x	12*	11	12*	13	5	6	5
CCOC(=O)c1ccc(-c2ccc(C3Nc4ccccc4C(=O)N3O)o2)cc1 (stereo not drawn)	21*	1	24*	0.64	22*	20*	21*	18	16*	18	14
O=[N+]([O-])c1ccc(O)c2cccnc12	-3	-13	3	0.63	0	x	x	x	x	x	x
CCCCC(=O)NC(c1ccc(N(C)C)cc1)c1ccc2cccnc2c1O (stereo not drawn)	25*	20	23*	x	35*	30*	23*	21	13*	15	14
[N-]=[N+]=CC(=O)c1ccnc(C(=O)C=[N+]=[N-])c1	31*	6	18*	0.56*	38*	57*	22*	43*	20*	21*	49*
CCCCN1C(=O)C(=O)NCC1CCCCN (stereo not drawn)	x	x	x	0.67	x	x	x	x	x	x	x
O=C(Nc1ccncc1)Nc1cccc(C(F)(F)F)c1	0	0	8	0.53	1	x	x	x	x	x	x
